Measured values: the supplement of paper PMC11732987, “Enantioselective OTUD7B fragment discovery through chemoproteomics screening and high-throughput optimisation” (Communications Chemistry, 2025)

Experiments:
Assay in all cases: log2 ratio of Biotin-Ahx-Ub-VS probe labelling (fragment/DMSO); higher = less target engagement (more negative = stronger competition), active = hit call of the paper (q ≤ 0.05, log2 ratio ≤ -1)
Conditions in all cases: compound concentration: 200 uM; treatment time: 3 h
USP42 = target: T1, USP42 (UniProt Q9H9J4)
T1 sequence (whole entry): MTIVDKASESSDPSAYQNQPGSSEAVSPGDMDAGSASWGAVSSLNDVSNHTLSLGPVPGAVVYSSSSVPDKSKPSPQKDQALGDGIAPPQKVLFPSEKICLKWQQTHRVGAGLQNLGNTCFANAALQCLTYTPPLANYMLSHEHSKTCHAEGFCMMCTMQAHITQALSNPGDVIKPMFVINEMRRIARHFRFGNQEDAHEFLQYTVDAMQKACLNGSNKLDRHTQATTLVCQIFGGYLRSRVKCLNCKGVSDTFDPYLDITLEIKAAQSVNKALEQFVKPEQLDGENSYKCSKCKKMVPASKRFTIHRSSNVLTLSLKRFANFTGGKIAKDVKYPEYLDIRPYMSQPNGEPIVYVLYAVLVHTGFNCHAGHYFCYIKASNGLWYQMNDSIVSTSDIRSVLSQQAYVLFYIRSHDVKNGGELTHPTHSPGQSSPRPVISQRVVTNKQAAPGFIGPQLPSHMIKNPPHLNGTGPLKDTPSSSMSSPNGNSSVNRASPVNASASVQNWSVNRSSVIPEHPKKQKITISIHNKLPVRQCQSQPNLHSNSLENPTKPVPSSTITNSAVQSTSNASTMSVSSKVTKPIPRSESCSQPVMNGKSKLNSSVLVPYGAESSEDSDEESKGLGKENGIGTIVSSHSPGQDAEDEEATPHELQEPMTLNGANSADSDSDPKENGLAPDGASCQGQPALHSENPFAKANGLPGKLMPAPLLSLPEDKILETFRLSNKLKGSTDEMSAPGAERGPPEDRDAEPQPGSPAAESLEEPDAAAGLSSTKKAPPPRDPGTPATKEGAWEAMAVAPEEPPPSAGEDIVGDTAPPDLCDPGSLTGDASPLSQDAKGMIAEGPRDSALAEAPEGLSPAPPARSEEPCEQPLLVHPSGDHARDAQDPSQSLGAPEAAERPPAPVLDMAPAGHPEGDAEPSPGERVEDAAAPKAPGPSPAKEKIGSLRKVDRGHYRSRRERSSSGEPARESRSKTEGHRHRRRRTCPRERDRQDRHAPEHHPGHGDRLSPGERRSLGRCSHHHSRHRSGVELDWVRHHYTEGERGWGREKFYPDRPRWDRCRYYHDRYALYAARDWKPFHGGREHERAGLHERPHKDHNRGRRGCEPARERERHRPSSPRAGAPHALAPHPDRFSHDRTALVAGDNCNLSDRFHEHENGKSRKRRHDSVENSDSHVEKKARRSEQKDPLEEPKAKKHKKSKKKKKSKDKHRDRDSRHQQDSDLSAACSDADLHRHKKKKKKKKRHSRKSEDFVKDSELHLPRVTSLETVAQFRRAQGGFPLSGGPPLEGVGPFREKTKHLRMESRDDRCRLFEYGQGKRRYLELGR
Method in brief: (§1)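 HEK293T lysate (495 µg per sample, in Tris/CHAPS/IGEPAL buffer with protease inhibitors) was exposed in triplicate for 3 h to fragment at 200 µM or to vehicle, then to Biotin-Ahx-Ub-VS at 0.5 µM final for 1 h. Labelled DUBs were enriched on NeutrAvidin, digested with LysC and trypsin, and analysed by diaPASEF LC-MS/MS. Spectronaut label-free quantities were normalised to the global median, and values are average log2 ratios of fragment over vehicle from an unpaired t-test. Only proteins with ≥2 unique peptides were used.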

USP46 = USP46 (UniProt P62068)
Chain of USP46 (P62068 whole entry): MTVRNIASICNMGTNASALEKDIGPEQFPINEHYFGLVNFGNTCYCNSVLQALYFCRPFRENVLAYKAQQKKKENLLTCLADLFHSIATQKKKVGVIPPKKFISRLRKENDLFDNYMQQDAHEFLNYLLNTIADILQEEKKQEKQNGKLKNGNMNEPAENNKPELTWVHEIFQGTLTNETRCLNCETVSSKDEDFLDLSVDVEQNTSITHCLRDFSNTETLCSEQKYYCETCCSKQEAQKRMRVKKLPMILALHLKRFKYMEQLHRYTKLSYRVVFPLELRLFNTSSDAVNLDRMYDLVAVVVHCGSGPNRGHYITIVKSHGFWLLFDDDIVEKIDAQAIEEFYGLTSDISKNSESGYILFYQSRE
Method in brief: as §1

USP47 = target: T2, USP47 (UniProt Q96K76)
T2 sequence (whole entry): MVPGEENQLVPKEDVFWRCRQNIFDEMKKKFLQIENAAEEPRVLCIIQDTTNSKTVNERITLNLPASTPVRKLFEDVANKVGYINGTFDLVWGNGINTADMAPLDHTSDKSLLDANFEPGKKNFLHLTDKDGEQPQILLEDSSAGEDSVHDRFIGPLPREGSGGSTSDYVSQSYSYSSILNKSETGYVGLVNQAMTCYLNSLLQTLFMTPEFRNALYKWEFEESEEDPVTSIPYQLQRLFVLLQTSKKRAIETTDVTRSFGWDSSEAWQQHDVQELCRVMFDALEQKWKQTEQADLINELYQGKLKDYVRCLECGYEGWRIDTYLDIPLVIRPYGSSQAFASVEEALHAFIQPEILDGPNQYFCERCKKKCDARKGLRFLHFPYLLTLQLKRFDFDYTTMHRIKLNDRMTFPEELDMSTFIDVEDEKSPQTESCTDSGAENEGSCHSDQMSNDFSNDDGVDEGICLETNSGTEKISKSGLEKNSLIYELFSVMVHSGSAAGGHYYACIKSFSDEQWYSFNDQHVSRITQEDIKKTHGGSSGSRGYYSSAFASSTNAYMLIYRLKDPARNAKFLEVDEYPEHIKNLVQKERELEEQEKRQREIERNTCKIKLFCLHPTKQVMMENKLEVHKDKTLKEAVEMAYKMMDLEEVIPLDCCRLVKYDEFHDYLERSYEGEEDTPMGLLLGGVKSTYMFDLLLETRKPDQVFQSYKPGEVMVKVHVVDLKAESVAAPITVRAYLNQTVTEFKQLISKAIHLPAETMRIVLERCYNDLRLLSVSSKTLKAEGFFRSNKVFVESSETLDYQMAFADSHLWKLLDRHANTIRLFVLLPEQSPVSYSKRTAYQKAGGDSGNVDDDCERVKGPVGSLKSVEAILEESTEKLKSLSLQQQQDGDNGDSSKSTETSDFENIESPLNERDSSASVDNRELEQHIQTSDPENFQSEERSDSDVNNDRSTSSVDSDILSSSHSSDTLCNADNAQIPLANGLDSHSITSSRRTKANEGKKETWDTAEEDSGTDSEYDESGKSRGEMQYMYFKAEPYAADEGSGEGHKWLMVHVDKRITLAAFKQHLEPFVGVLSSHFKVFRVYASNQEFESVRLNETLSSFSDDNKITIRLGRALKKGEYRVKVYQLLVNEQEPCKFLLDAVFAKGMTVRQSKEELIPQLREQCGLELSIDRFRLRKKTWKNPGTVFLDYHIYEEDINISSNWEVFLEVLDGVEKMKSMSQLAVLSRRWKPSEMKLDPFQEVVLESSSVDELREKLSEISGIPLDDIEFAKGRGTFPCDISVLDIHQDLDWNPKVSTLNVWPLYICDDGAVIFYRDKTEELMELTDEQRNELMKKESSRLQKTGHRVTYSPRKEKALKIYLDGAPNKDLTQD
Method in brief: as §1

USP48 = target: T3, USP48 (UniProt Q86UV5)
T3 sequence (whole entry): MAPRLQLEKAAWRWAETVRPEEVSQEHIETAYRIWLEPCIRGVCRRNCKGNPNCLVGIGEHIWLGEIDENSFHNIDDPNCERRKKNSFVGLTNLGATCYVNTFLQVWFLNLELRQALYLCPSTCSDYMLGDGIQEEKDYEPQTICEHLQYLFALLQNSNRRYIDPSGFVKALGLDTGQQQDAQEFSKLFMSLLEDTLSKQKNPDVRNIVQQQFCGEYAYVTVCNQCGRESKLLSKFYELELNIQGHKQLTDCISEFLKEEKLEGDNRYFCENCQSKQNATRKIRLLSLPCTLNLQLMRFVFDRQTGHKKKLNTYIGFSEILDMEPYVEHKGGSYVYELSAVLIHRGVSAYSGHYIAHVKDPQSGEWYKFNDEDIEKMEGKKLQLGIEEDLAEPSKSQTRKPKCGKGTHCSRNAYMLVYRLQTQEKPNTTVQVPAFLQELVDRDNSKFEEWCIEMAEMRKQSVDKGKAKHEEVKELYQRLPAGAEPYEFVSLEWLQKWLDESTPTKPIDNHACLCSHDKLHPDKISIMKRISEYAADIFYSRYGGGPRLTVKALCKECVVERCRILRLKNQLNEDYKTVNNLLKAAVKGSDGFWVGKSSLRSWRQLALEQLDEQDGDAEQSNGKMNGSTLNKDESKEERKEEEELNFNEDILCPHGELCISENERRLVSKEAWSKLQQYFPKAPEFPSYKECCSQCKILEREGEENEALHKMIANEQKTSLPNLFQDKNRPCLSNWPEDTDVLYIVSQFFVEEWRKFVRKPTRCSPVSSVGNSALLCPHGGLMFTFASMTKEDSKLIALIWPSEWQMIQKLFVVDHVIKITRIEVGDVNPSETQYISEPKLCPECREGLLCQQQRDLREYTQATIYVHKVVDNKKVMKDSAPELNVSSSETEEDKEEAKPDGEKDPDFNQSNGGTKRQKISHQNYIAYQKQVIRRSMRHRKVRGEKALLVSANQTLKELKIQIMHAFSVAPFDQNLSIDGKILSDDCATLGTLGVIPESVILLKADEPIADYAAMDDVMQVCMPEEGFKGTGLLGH
Method in brief: as §1

USP5 = target: T4, USP5 (UniProt P45974)
T4 sequence (whole entry): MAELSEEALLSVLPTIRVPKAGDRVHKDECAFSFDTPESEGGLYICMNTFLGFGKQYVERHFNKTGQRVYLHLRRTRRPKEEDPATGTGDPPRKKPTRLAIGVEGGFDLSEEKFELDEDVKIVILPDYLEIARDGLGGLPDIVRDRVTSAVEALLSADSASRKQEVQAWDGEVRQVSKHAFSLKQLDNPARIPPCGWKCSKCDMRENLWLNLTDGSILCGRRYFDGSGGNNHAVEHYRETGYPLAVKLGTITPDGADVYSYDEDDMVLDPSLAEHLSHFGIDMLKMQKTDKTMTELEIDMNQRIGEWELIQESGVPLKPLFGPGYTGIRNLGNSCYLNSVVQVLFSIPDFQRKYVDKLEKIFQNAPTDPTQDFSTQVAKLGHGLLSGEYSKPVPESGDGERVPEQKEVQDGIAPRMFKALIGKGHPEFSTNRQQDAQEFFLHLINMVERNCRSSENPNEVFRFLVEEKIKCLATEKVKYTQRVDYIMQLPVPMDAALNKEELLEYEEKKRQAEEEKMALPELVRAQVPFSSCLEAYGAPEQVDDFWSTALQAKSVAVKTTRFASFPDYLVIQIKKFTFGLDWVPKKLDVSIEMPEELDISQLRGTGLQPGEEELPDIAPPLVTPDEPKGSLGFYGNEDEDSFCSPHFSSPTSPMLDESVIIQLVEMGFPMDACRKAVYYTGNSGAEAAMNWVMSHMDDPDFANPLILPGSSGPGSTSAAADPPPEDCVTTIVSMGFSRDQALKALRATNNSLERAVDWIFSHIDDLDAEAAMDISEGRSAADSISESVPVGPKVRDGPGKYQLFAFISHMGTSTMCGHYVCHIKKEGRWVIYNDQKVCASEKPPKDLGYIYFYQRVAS
Method in brief: as §1

USP54 = USP54 (UniProt Q70EL1)
Chain of USP54 (Q70EL1 whole entry): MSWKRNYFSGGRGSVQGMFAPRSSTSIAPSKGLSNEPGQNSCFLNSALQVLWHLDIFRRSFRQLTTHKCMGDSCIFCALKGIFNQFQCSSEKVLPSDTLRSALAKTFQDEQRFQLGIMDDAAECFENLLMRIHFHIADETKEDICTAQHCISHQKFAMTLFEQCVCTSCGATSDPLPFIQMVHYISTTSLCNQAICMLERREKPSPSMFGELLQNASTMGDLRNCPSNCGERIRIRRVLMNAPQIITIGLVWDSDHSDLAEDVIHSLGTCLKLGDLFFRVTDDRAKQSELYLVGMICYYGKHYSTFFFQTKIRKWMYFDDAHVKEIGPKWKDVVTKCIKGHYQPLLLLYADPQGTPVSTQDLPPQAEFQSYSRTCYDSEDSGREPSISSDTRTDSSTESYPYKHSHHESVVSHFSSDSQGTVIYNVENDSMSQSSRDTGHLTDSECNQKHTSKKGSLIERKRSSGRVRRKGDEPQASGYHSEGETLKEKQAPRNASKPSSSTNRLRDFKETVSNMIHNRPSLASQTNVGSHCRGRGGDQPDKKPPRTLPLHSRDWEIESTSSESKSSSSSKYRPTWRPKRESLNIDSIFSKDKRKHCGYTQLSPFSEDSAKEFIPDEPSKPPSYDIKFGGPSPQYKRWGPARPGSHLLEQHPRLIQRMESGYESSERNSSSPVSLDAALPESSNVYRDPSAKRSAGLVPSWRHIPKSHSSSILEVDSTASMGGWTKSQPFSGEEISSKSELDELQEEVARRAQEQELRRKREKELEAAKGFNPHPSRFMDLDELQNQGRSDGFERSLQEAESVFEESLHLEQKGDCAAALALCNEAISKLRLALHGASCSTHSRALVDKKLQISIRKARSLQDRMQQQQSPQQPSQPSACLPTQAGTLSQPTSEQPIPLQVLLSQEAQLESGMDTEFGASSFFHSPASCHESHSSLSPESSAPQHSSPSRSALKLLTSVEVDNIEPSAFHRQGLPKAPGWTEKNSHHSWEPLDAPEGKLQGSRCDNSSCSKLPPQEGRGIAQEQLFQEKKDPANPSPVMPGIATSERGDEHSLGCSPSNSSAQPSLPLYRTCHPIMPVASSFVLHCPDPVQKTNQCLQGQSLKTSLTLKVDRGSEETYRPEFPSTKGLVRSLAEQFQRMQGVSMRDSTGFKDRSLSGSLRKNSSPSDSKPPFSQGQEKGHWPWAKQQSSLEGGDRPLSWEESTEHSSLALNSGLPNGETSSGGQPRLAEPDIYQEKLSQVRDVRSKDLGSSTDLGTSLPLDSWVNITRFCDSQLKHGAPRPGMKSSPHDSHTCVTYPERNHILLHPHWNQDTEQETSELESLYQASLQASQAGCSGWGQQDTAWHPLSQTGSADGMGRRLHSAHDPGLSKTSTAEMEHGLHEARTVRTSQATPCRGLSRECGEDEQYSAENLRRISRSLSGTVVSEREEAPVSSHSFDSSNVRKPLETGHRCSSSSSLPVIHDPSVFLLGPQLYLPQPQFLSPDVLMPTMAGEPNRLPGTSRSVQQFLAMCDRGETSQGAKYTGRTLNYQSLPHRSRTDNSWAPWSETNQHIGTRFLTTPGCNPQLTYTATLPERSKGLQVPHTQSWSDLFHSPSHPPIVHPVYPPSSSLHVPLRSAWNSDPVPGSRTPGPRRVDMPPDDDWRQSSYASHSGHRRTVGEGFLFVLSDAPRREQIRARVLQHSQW
Method in brief: as §1

USP7 = USP7 (UniProt Q93009)
Chain of USP7 (Q93009 whole entry, looked up): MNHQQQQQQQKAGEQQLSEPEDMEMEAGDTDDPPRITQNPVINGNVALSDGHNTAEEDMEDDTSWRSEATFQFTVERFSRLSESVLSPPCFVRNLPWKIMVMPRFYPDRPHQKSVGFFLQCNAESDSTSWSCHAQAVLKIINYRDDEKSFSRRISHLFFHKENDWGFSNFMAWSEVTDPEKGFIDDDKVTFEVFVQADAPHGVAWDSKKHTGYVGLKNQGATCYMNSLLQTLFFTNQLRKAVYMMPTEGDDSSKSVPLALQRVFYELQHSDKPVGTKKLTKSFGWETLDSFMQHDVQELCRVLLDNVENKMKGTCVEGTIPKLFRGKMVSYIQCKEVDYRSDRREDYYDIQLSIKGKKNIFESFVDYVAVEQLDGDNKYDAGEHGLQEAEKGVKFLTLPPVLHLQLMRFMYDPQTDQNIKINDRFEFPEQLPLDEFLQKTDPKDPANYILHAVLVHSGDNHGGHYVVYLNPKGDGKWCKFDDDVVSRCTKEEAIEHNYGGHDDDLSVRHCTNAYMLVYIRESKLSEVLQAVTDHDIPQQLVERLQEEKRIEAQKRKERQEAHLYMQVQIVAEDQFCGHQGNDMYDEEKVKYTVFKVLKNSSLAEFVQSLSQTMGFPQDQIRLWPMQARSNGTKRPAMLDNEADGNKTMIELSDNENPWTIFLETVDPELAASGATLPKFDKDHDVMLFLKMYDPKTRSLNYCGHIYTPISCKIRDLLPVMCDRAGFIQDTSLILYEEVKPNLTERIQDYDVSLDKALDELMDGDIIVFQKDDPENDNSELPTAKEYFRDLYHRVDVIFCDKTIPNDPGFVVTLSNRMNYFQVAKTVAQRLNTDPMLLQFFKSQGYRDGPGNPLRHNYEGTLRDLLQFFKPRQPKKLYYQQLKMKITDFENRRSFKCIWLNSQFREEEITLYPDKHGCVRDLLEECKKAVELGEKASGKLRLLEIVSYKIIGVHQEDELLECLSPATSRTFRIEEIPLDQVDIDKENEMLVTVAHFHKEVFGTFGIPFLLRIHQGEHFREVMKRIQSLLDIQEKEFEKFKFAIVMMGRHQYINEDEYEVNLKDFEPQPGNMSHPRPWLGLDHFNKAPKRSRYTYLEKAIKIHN
Method in brief: as §1

USP8 = target: T5, USP8 (UniProt P40818)
T5 sequence (whole entry): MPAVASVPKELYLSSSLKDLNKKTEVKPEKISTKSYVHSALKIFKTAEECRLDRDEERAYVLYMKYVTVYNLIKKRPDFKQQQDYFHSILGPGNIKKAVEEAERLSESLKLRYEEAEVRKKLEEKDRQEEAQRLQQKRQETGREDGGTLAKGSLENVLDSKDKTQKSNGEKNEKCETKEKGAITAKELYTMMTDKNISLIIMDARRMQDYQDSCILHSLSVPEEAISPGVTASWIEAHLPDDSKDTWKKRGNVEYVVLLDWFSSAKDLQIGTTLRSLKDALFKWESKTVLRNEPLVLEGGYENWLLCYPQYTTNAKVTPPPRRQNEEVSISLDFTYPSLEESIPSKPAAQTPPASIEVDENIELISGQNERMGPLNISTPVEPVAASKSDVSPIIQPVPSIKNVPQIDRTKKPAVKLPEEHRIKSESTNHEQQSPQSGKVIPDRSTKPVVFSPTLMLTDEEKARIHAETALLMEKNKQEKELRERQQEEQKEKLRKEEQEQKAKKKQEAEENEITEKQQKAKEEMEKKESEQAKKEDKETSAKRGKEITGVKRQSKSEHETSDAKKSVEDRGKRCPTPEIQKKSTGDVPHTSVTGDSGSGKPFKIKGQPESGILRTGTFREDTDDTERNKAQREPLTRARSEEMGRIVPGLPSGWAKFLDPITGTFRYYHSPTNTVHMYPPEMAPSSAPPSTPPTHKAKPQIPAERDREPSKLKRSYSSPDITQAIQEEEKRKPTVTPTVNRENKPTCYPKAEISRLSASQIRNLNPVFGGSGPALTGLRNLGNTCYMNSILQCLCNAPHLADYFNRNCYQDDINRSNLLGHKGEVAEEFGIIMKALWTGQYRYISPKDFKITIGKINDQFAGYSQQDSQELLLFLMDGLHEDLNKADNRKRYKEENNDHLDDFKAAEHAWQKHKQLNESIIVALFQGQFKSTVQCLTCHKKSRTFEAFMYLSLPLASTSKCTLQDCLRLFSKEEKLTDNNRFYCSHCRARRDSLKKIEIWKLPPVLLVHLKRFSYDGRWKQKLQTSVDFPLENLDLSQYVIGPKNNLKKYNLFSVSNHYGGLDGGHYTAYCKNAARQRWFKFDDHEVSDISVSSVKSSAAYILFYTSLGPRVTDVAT
Method in brief: as §1

USP9X = USP9X (UniProt Q93008)
Method in brief: as §1

UniProt O00487 = target: UniProt O00487
Chain of UniProt O00487 (O00487 whole entry): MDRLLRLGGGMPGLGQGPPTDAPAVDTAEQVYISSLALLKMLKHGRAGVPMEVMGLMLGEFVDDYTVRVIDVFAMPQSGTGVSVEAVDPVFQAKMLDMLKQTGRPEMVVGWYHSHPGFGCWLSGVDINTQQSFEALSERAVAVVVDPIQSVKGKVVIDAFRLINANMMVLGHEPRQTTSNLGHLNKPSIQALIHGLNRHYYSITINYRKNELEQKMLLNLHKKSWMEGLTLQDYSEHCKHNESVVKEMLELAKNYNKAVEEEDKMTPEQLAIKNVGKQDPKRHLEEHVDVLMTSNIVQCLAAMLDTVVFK
Method in brief: as §1

Measured: log2 ratio of Biotin-Ahx-Ub-VS probe labelling

CN(CCC(O)c1ccc(Br)cc1)C(=O)CCl (stereo not given)
inactive: USP42 0.556 | USP46 -0.218 | USP47 -0.526 | USP48 -0.691 | USP5 -0.00644 | USP54 0.00894 | USP7 -0.612 | USP8 -0.072 | USP9X -0.275 | UniProt O00487 -0.00696

CS(=O)(=O)c1ccc(CNC(=O)CCl)cc1
inactive: USP42 0.283 | USP46 -0.122 | USP47 -0.0551 | USP48 -0.0444 | USP5 -0.111 | USP54 0.392 | USP7 -0.145 | USP8 -0.0148 | USP9X -0.103 | UniProt O00487 -0.101

CCCn1nccc1NC(=O)CCl
inactive: USP42 0.302 | USP46 -0.137 | USP47 -0.323 | USP48 -0.124 | USP5 -0.757 | USP54 0.705 | USP7 -0.254 | USP8 -0.318 | USP9X -0.239 | UniProt O00487 -0.102
